Counter-ions that a name gives are not always drawn. ± gives the standard deviation of the averaged measurements.
Legend:
IMR-90 = assay: relative cell viability (ATPlite) vs untreated control (fraction); higher = less toxic; conditions: 1 µM; 72 h
K562 [1] = assay: as above; conditions: 1 µM; 72 h
K562 [2] = assay: relative cell viability (ATPlite) vs untreated control, with imatinib (fraction); higher = less toxic; conditions: 1 µM; 72 h; imatinib 0.125 µM

| SMILES | relative cell viability (IMR-90) | relative cell viability (K562 [1]) | relative cell viability (K562 [2]) |
| --- | --- | --- | --- |
| Nc1n[nH]c(N)c1N=Nc1ccc(O)cc1 [Cdk9 Inhibitor II] | 0.93 ± 0.099 | 0.839 ± 0.073 | 0.765 ± 0.035 |
| NCCCn1cc(C2=C(c3c[nH]c4ccccc34)C(=O)NC2=O)c2ccccc21 [Bisindolylmaleimide III, Hydrochloride] | 1.06 ± 0.088 | 0.88 ± 0.058 | 0.776 ± 0.042 |
| Cn1cnc2cc3c(Nc4cccc(Br)c4)ncnc3cc21 | 0.973 ± 0.054 | 1.02 ± 0.078 | 0.874 ± 0.02 |
| NS(=O)(=O)c1ccc(N=Nc2c(O)[nH]c3ccc(Br)cc23)cc1 [Cdk2 Inhibitor II] | 1.22 ± 0.2 | 0.839 ± 0.084 | 0.825 ± 0.052 |
| O=C1NC(=O)c2c1c1c3ccccc3[nH]c1n1cncc21 [Isogranulatimide] | 1.01 ± 0.063 | 0.837 ± 0.077 | 0.773 ± 0.049 |
| CC(C)[C@H](CO)Nc1nc(Nc2cc(N)cc(Cl)c2)c2ncn(C(C)C)c2n1 [Aminopurvalanol A] | 0.837 ± 0.084 | 0.916 ± 0.037 | 0.796 ± 0.025 |
| CO[C@H]1C[C@@H]2CC[C@@H](C)[C@@](O)(O2)C(=O)C(=O)N2CCCC[C@H]2C(=O)O[C@H]([C@H](C)C[C@@H]2CC[C@@H](O)[C@H](OC)C2)CC(=O)[C@H](C)/C=C(\C)[C@@H](O)[C@@H](OC)C(=O)[C@H](C)C[C@H](C)/C=C/C=C/C=C/1C [Rapamycin] | 0.598 ± 0.075 | 0.585 ± 0.032 | 0.481 ± 0.036 |
| Cc1cncc2cccc(S(=O)(=O)N3CCCN(C(=O)CN)C[C@@H]3C)c12 [Rho Kinase Inhibitor IV] | 1.05 ± 0.12 | 0.809 ± 0.065 | 0.669 ± 0.031 |
| COc1ccc(CNc2nc(N(CCO)CCO)nc3c2ncn3C(C)C)cc1 [Cdk2 Inhibitor III] | 0.927 ± 0.086 | 0.855 ± 0.061 | 0.772 ± 0.058 |

— the supplement of paper PMC4100887
